Several values for one entry are separate records, joined by “and”; a condition that tells them apart may be missing. Equal entries are not always repeated. About 2,000 (36%) of roughly 5,500 compounds were called active. Roughly 18% stayed inconclusive and do not appear here. Rule as the data show it: active = normalized growth mostly below about 0.91 (no sharp cut-off); inconclusive = no clear call, values can overlap the other calls; inactive = mostly above about 0.92. The list shows a part of the results.
Assay: chemical genetic growth profiling, strain panel (AID 1159580);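 also: tested at 20 µM; growth read once vehicle control cultures reached saturation at 30 °C; 1 = growth at the plate median or of vehicle wells; lower values mean less growth of the strain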
Conditions: S. cerevisiae deletion strains, growth OD

Measured: normalized growth

CO[C@H]1C[C@H](O[C@H]2[C@H](C)[C@@H](OC3O[C@H](C)C[C@H](N(C)C)[C@H]3O)[C@@H](C)C[C@]3(CO3)C(=O)[C@H](C)[C@@H](O)[C@@H](C)[C@@H](C)OC(=O)[C@@H]2C)O[C@@H](C)[C@@H]1O (some centres not stated)
inactive: locus YAL013W, strain DEP1, hits give low values 1.01 | locus YAL021C, strain ccr4, hits give low values 1.03 | locus YAL026C, strain drs2, hits give low values 0.991 | locus YAL030W, strain snc1, hits give low values 1.01 | locus YBL061C, strain skt5, hits give low values 1 | locus YBR009C, strain hhf1, hits give low values 0.96 | locus YBR021W, strain FUR4, hits give low values 0.994 | locus YBR023C, strain chs3, hits give low values 1.02 | locus YBR171W, strain sec66, hits give low values 0.996 | locus YBR229C, strain ROT2, hits give low values 1.02 | locus YBR231C, strain swc5, hits give low values 1.02 | locus YBR279W, strain paf1, hits give low values 1.01 | locus YCL011C, strain gbp2, hits give low values 0.998 | locus YCL016C, strain dcc1, hits give low values 1.02 | locus YCL029C, strain bik1, hits give low values 1 | locus YCL061C, strain MRC1, hits give low values 1.02 | locus YCL069W, strain vba3, hits give low values 1 | locus YCR088W, strain abp1, hits give low values 1.01 | locus YDL005C, strain med2, hits give low values 1.02 | locus YDL035C, strain GPR1, hits give low values 1.01 | locus YDL040C, strain nat1, hits give low values 1.01 | locus YDL074C, strain BRE1, hits give low values 1.02 | locus YDL101C, strain DUN1, hits give low values 1.02 | locus YDL134C, strain PPH21, hits give low values 1.01 | locus YDL185W, strain tfp1, hits give low values 1.01 | locus YDL192W, strain arf1, hits give low values 1.01 | locus YDR001C, strain nth1, hits give low values 1 | locus YDR069C, strain doa4, hits give low values 1.03 | locus YDR101C, strain arx1, hits give low values 1 | locus YDR137W, strain rgp1, hits give low values 0.998 | locus YDR150W, strain NUM1, hits give low values 1 | locus YDR159W, strain sac3, hits give low values 0.994 | locus YDR162C, strain NBP2, hits give low values 1.01 | locus YDR195W, strain ref2 1.01 | locus YDR297W, strain sur2, hits give low values 1.01 | locus YDR318W, strain mcm21, hits give low values 1.01 | locus YDR334W, strain swr1, hits give low values 0.995 | locus YDR335W, strain msn5, hits give low values 0.998 | locus YDR388W, hits give low values 0.991 | locus YDR392W, strain spt3, hits give low values 0.945 | locus YDR502C, strain sam2, hits give low values 1.02 | locus YEL003W, strain gim4, hits give low values 0.987 | locus YEL037C, strain rad23, hits give low values 0.994 | locus YEL061C, strain CIN8 (second series), hits give low values 0.999 | locus YEL061C, strain CIN8, hits give low values 1 | locus YER015W, strain faa2, hits give low values 0.992 | locus YER016W, strain bim1, hits give low values 1.02 | locus YER110C, hits give low values 0.986 | locus YER111C, strain swi4, hits give low values 1 | locus YER155C, strain BEM2 (second series), hits give low values 1.02 | locus YER155C, strain BEM2, hits give low values 1 | locus YER167W, strain BCK2, hits give low values 1.01 | locus YFR010W, strain ubp6, hits give low values 0.988 | locus YGL078C, strain dbp3, hits give low values 1 | locus YGL086W, strain mad1, hits give low values 0.995 | locus YGL167C, strain pmr1, hits give low values 0.994 | locus YGL173C, strain kem1, hits give low values 1 | locus YGL227W, strain vid30, hits give low values 1.02 | locus YGL240W, strain doc1, hits give low values 1.03 | locus YGL248W, strain PDE1, hits give low values 1.02 | locus YGL253W, strain hxk2, hits give low values 1.02 | locus YGR078C, strain PAC10, hits give low values 1.02 | locus YGR135W, strain pre9, hits give low values 1.01 | locus YGR229C, strain SMI1, hits give low values 1.03 | locus YGR252W, strain gcn5, hits give low values 1.14 | locus YHR013C, strain ard1, hits give low values 1.02 | locus YHR027C, strain rpn1, hits give low values 0.999 | locus YHR030C, strain SLT2, hits give low values 1.01 | locus YHR079C, strain IRE1 (second series), hits give low values 0.989 | locus YHR079C, strain IRE1, hits give low values 1.01 | locus YHR094C, strain hxt1, hits give low values 0.98 | locus YHR129C, strain ARP1, hits give low values 0.998 | locus YHR142W, strain chs7, hits give low values 0.972 | locus YHR200W, strain rpn10, hits give low values 1.01 | locus YIL066C, strain RNR3, hits give low values 1.02 | locus YIL073C, strain SPO22, hits give low values 1.05 | locus YIL125W, strain kgd1, hits give low values 1 | locus YIR030C, strain dcg1, hits give low values 0.993 | locus YJL092W, strain hpr5, hits give low values 1.01 | locus YJL095W, strain BCK1 (second series), hits give low values 1.01 | locus YJL095W, strain BCK1, hits give low values 1.03 and 0.995 | locus YJL115W, strain asf1, hits give low values 0.991 | locus YJL129C, strain trk1, hits give low values 1 | locus YJL134W, strain LCB3, hits give low values 1 | locus YJL154C, strain vps35, hits give low values 1 | locus YJL164C, strain tpk1, hits give low values 0.982 | locus YJL166W, strain qcr8, hits give low values 1.03 | locus YJL168C, strain set2, hits give low values 0.987 | locus YJL187C, strain SWE1 (second series), hits give low values 1.02 | locus YJL187C, strain SWE1, hits give low values 1 | locus YJR043C, strain POL32, hits give low values 1.02 | locus YJR066W, strain TOR1, hits give low values 0.981
